Data as given in PubChem BioAssay (NCI).
The panel holds about 79,000 compounds, 15% with a hit somewhere; the sample as a whole holds those more often. Unmarked numbers belong to inactive results. Activity calls are given as the source filed them. Rule as the data show it: active = growth inhibition above about 70%; inactive = the rest.

Assays:
[1] = NCI Yeast Anticancer Drug Screen. Data for the rad50 strain (AID 155);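 also: 0% = growth of vehicle-only cultures of the same strain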; settings: S. cerevisiae rad50 strain growth inhibition; at 50.0 µM; stronger effect = higher value
Procedure, shortened: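 DNA repair mutant yeast, compound exposure, growth read-out; inhibition is taken relative to vehicle.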

[2] = NCI Yeast Anticancer Drug Screen. Data for the mec2-1 strain (AID 157); settings: S. cerevisiae mec2-1 strain, at 50.0 µM, stronger effect = higher value
Procedure, shortened: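 Vehicle-treated cultures served as reference for growth inhibition of compound-exposed mec2-1 yeast.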

[3] = NCI Yeast Anticancer Drug Screen. Data for the sgs1 mgt1 strain (AID 161);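 also: 0% = growth of cultures given vehicle only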; settings: S. cerevisiae sgs1 mgt1 strain, at 50.0 µM, stronger effect = higher value
Procedure, shortened: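 Inhibition of yeast growth, normalised to vehicle-treated controls, is reported for a strain bearing genetic alterations in DNA damage repair.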

[4] = NCI Yeast Anticancer Drug Screen. Data for the cln2 rad14 strain (AID 165);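 also: 0% = growth equal to vehicle treated cultures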; settings: S. cerevisiae cln2 rad14 strain, at 50.0 µM, stronger effect = higher value
Procedure, shortened: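 Each compound was tested on cln2 rad14 yeast. Inhibition of growth was calculated against vehicle-exposed controls.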

[5] = NCI Yeast Anticancer Drug Screen. Data for the bub3 strain (AID 167); settings: S. cerevisiae bub3 mutant strain, at 50.0 µM, stronger effect = higher value
Procedure, shortened: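 In this screen, a yeast mutant lacking normal mitotic checkpoint function is challenged with compound. Relative growth versus vehicle gives the inhibition value.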

[6] = NCI Yeast Anticancer Drug Screen. Data for the mlh1 rad18 strain (AID 175); settings: S. cerevisiae mlh1 rad18 strain growth inhibition; at 50.0 µM; stronger effect = higher value
Procedure, shortened: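 Vehicle-treated cultures served as the reference for growth inhibition in a yeast strain carrying DNA damage repair alterations exposed to each compound.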

Compound | growth inhibition [1] | growth inhibition [2] | growth inhibition [3] | growth inhibition [4] | growth inhibition [5] | growth inhibition [6]
O=C(O)c1ccc(Cl)c2ncccc12 | 5.3% | 1.25% | -1.3% | -28.2% | -9.75% | 13.2%
CCC(=O)Nc1cc(Cl)ccc1Cl | 34.2% | 11.8% | 10.4% | 10.2% | -8.9% | 11.2%
O=C(CCN1C(=O)NC(c2ccccc2)(c2ccccc2)C1=O)NCCN1CCOCC1 | -0.6% | 13.5% | 5.7% | 0.95% | -2% | 24.7%
Nc1cccc2c1C(=O)c1cccc(N)c1C2=O | 7.65% | 16.4% | 8.4% | -7.35% | 8.2% | 21.9%
O=C(N/N=C/c1ccc(Cl)cc1Cl)c1ccccc1 | -13.8% | -1.65% | -2.95% | -5.1% | -8.65% | -3.9%
CCCc1cc(=O)n(CCCc2ccccc2)c(=O)[nH]1 | -3.85% | 1.25% | 13.4% | -7.75% | 15.2% | 18.4%
O=C1NC2(CCCCC2)N=C2C(Cl)CCCC12Cl (stereo unspecified) | -22.1% | -24.5% | -0.7% | 21% | -1.85% | -8.8%
CCOC(=O)N1CCN(Cc2cc(=O)n3cc(C)ccc3n2)CC1 | -14.1% | -15.5% | 11.3% | 16.2% | 5.95% | 2.2%
NS(=O)(=O)c1cc2c(cc1Cl)NC(Cc1ccccc1)NS2(=O)=O (stereo unspecified) | -20.7% | -4.55% | -9.45% | -7.2% | 0.2% | 18.4%
O=C1CCCC2OC2[C@H]2CCCCCC[C@@H]12 (stereo partly specified) | 2.5% | 0.9% | 4.8% | 3.15% | -2.35% | 7.85%
NC(=S)N/N=C/c1cc(=O)c2cc(Cl)ccc2o1 | -0.05% | 11.8% | 42.3% | 45.8% | 7.95% | 55%
COc1cccc(N2C(=O)C3c4[nH]c5ccc(C)cc5c4C4CCC(C(C)(C)C)CC4C3C2=O)c1 (stereo unspecified) | 12.7% | -20.1% | 13% | 2.55% | 1.4% | -5.55%
Cc1ccc(N2C(=O)/C(=C/c3ccc(N(CCC#N)CCC#N)cc3)CC2(O)c2ccccc2)cc1 (stereo unspecified) | -12.1% | -12.6% | -38.3% | -23.8% | -13.1% | -5.55%
Cc1ccc(S(=O)(=O)N2CCC2c2ccccc2)cc1 (stereo unspecified) | 4.55% | -3.8% | -17.9% | -3.85% | -17.9% | -24.9%
CCOC(=O)C(NC(C)=O)C(C)O (stereo unspecified) | 5.85% | 3.95% | 5.05% | 3.85% | 2.95% | -0.75%
Cc1cccc(-c2cc3cccnc3nc2NN=O)c1C | 64.8% | 68% | 75.7% (active) | 39.3% | 67.1% | 76.5% (active)
CCCCNS(=O)(=O)CCCC | 22.2% | 2.4% | -6.35% | -29.6% | 6.15% | -9.8%
O=S1(=O)CC(N2CCCCC2)C1 | -3.95% | 2.05% | 17.3% | -40.9% | -3% | -13.3%

Compound | growth inhibition [1] | growth inhibition [2] | growth inhibition [3] | growth inhibition [4] | growth inhibition [5] | growth inhibition [6]
CCOC(=O)C1/C(=N\N=C2\c3c(nnp3N(CCOS(C)(=O)=O)CCOS(C)(=O)=O)C(C(=O)OCC)C(c3ccc(OC(C)=O)cc3)C2C(=O)OCC)c2c(nnp2N(CCOS(C)(=O)=O)CCOS(C)(=O)=O)C(C(=O)OCC)C1c1ccc(OC(C)=O)cc1 (stereo unspecified) | 6.75% | -0.05% | -3.85% | 4.25% | 10.3% | -4.5%
CCOC(=O)c1c(/N=C/c2ccc3c(c2)OCO3)sc2c1CCCC2 | 7.7% | -23.3% | 17.8% | 11.8% | 11.3% | 3.2%
CC1=CCC(=O)[C@]2(C)C(CC(=O)O)[C@]3(C)C4=C(C)C(c5ccoc5)C[C@@H]4O[C@@H]3[C@H](O)[C@@H]12 (stereo partly specified) | 26.5% | -9.6% | 9.65% | 41% | -1.2% | -67.8%
O=C(/C=C/c1ccccc1Cl)c1ccc(Cl)c(Cl)c1 | 28.7% | 0.2% | 2.1% | 12% | 15.4% | 29.4%
Cc1cc(=O)c2c(C)nn(-c3ccccc3)c2[nH]1 | -16.3% | -36.2% | 10.3% | -9.15% | 2.4% | -1.85%
CC(C)N(CCn1c2c3ccccc3ccc2c2oc(=O)c3ccccc3c21)C(C)C | 13.8% | -23.7% | -2.8% | 12% | -2.95% | -8%
CCCCCC(=O)OC[n+]1ccc2c(C)c3[nH]c4ccc(OC)cc4c3c(C)c2c1 | 87.8% (active) | 91.8% (active) | 90.2% (active) | 89.3% (active) | 87.1% (active) | 91.5% (active)
CN(C)c1ccc(N=Nc2cccc3ccoc23)cc1 | 11.6% | -23.6% | 9.9% | -28.3% | 14.9% | 14%
CC[C@]12C=CCN3CCC4(c5cc([C@@]6(C(=O)OC)CC7CN(CCc8c6[nH]c6ccccc86)C[C@@H]6CCC[C@H]76)c(OC)cc5N(C)C4[C@](O)(C(=O)OC)C1OC(C)=O)C32 (stereo partly specified) | -9.2% | 3.8% | -30.6% | -22.1% | -45% | 9.3%
CCCCCCCC[N+](C)([O-])CCCCCC[N+](C)([O-])CCCCCCCC (stereo unspecified) | 63.6% | 25.2% | 69.8% | 66.8% | 5.85% | 76.2% (active)
CCOC(=O)c1ccnc2ccccc12 | -5.05% | -3.75% | 1.1% | -4.85% | 5.65% | 3.7%
Clc1ccnnc1Cl | -17.7% | -30.8% | -43% | 13.2% | -37.5% | -15.7%
COc1nc(NC2OC(CO)C(O)C(O)C2O)cc(=O)[nH]1 (stereo unspecified) | -4.2% | -7.45% | 1.45% | -3.15% | -37.7% | -6.45%
O=[N+]([O-])c1ccc2[nH]c(-c3ccccc3)cc2c1 | 5.2% | 10.8% | -3.6% | 7.3% | -2.2% | 18.9%
O=C(CN1C(=O)c2cccc3c(Br)ccc(c23)C1=O)c1ccc(F)cc1 | -10.4% | -14.7% | 7.6% | 18.7% | -12% | 1.3%
CC(=O)NC(Cc1c[nH]c2ccccc12)C(=O)Oc1ccc([N+](=O)[O-])cc1 (stereo unspecified) | -9.2% | 23.1% | 24.6% | 13.1% | 9.3% | 17.6%
CCCCCCCCCCCCCCCCCCSc1ccc2ccccc2c1 | 37.5% | -10.5% | 20.4% | -14.1% | 0.6% | -5.7%
NC(N)=NS(=O)(=O)c1ccc(NC(=O)c2ccc(Cl)c3c(Nc4ccc(S(=O)(=O)N=C(N)N)cc4)c4ccccc4nc23)cc1 | 32.2% | 31.6% | 30.9% | 34.5% | 10.2% | 29.1%
